Source: PubChem BioAssay (NCI)
This is part of a sample that, as a whole, favours compounds with a hit. Of some 79,000 tested, about 15% had one in any assay. Active and inactive are the calls of the source. No stated cut-off is given here; in the data, active means growth inhibition above about 70%; inactive means the rest.

How the values were obtained:
[1] = NCI Yeast Anticancer Drug Screen. Data for the rad50 strain (AID 155);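 further: 0% = growth of vehicle-only cultures of the same strain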; details: S. cerevisiae rad50 strain growth inhibition; at 50.0 µM; stronger effect = higher value
Method in brief: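 Inhibition values express reduced yeast growth in compound-treated cultures relative to vehicle-treated controls.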

[2] = NCI Yeast Anticancer Drug Screen. Data for the mec2-1 strain (AID 157); details: S. cerevisiae mec2-1 strain, at 50.0 µM, stronger effect = higher value
Method in brief: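 Compounds were applied to mec2-1 yeast cells. Their growth was then compared with that of vehicle-treated cultures to give growth inhibition.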

[3] = NCI Yeast Anticancer Drug Screen. Data for the sgs1 mgt1 strain (AID 161);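 further: 0% = growth of cultures given vehicle only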; details: S. cerevisiae sgs1 mgt1 strain, at 50.0 µM, stronger effect = higher value
Method in brief: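 Compounds are added to genetically altered yeast, and growth is compared with cultures given vehicle alone to give percent inhibition.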

[4] = NCI Yeast Anticancer Drug Screen. Data for the cln2 rad14 strain (AID 165);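 further: 0% = growth equal to vehicle treated cultures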; details: S. cerevisiae cln2 rad14 strain, at 50.0 µM, stronger effect = higher value
Method in brief: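 Strain: cln2 rad14 yeast, altered in cell cycle control and DNA damage repair. Read-out: growth inhibition vs vehicle.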

[5] = NCI Yeast Anticancer Drug Screen. Data for the bub3 strain (AID 167); details: S. cerevisiae bub3 mutant strain, at 50.0 µM, stronger effect = higher value
Method in brief: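 Steps: expose the mutant yeast strain to compound; grow alongside vehicle-treated cultures; measure growth; express inhibition against the vehicle cultures.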

[6] = NCI Yeast Anticancer Drug Screen. Data for the mlh1 rad18 strain (AID 175); details: S. cerevisiae mlh1 rad18 strain growth inhibition; at 50.0 µM; stronger effect = higher value
Method in brief: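 A repair-deficient yeast strain is exposed to test compound, and growth is scored relative to vehicle-treated controls.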

Measured: growth inhibition

CCC(=O)C(CC)c1ccccc1OC (stereo not given)
inactive: [1] 8.75% | [2] -8.35% | [3] 4.65% | [4] 16.5% | [5] 5.45% | [6] 15%

CCOC(=O)c1c2c(nc3c1CCCC3)CCCC2
inactive: [1] 3.2% | [2] 3.45% | [3] -1.6% | [4] -1.05% | [5] 7.4% | [6] -24.9%

CCN(CC)CCOC(=O)CCC(C)=O
inactive: [1] 6.35% | [2] -31.5% | [3] -7.65% | [4] 0.8% | [5] -9.1% | [6] 7.45%

O=C(COCC(=O)N/N=C/c1ccc(Cl)cc1Cl)N/N=C\c1cc(Cl)cc(Cl)c1
inactive: [1] -21.1% | [2] -1.65% | [3] 0.75% | [4] 37.2% | [5] -1% | [6] -12.2%

Clc1cc(Cl)cc(C=NC23CC4CC(CC(C4)C2)C3)c1
inactive: [1] -13.8% | [2] -31.2% | [3] -40.5% | [4] -20% | [5] -24.4% | [6] -11%

N#CC1(Cl)CC2CC1C1N=NN(c3ccccc3)C21 (stereo not given)
inactive: [1] -24.6% | [2] -15.3% | [3] -0.25% | [4] -58% | [5] 25.6% | [6] 0.75%

Nc1nnc2nc(CC(=O)c3ccc4ccccc4c3)c(=O)[nH]n12
inactive: [1] -1.85% | [2] 10.9% | [3] -0.1% | [4] -21.2% | [5] -4.15% | [6] 2.05%

CC1C2(C)OCC(C#N)(C(=N)O2)C1(C#N)C#N (stereo not given)
inactive: [1] 21.2% | [2] 12.2% | [3] -44.5% | [4] -18.3% | [5] -40% | [6] 3.65%

Cc1ccc(S(=O)(=O)N2c3ccccc3[C@H]3CCC=C[C@H]32)cc1
inactive: [1] -13.2% | [2] 17.8% | [3] -19.4% | [4] -20.6% | [5] 30.6% | [6] -15.4%

O=C1c2ccccc2C(=O)c2c(O)c3c(c(O)c21)CCCC3
inactive: [1] -14.4% | [2] 7.55% | [3] -1.05% | [4] -9.65% | [5] 1.95% | [6] 5.7%

NC(Cc1ccc(CP(=O)(O)O)cc1)C(=O)O (stereo not given)
inactive: [1] -44.8% | [2] -61.3% | [3] -55.1% | [4] -20% | [5] -27.5% | [6] -70.3%

Clc1ccc(N=C2c3ccccc3CN2c2ccc(Cl)cc2)cc1
inactive: [1] -32.6% | [2] -20.1% | [3] -14.4% | [4] -4.85% | [5] -22.3% | [6] -13.9%

Cc1ccc2nc(N(C)C)cc(N(C)C)c2c1
inactive: [1] -7.1% | [2] 6% | [3] 0.2% | [4] -100% | [5] -4.1% | [6] 7.9%

COc1cc(C2CC(C)(N3CCCC3)Oc3cc4c(cc32)OCO4)cc(OC)c1OC (stereo not given)
inactive: [1] 1.2% | [2] -1.6% | [3] 9.5% | [4] -47.4% | [5] -11.8% | [6] 5.95%

CSc1nc(NC2OC(CO)C(O)C(O)C2O)c(I)c(=O)n1C (stereo not given)
inactive: [1] 3.15% | [2] 1.85% | [3] -5.3% | [4] -6.25% | [5] -1.75% | [6] 27.7%

CN(C)NC(=O)CC#N
inactive: [1] -18.4% | [2] -1.55% | [3] -4.45% | [4] -4.3% | [5] -6% | [6] 2.75%

Nc1cc(C(=O)O)c(O)c(Cl)c1O
inactive: [1] 31.3% | [2] 7.05% | [3] 12.3% | [4] 21.6% | [5] 4.5% | [6] 29.8%

N#CC(c1ccc(Cl)cc1)c1cccc(C(C#N)c2ccc(Cl)cc2)n1 (stereo not given)
inactive: [1] 28.9% | [2] 13.6% | [3] 38% | [4] 32.1% | [5] 38.4% | [6] 25.3%

Nn1c(=S)[nH]nc(/C=C/c2ccc3c(c2)OCO3)c1=O
inactive: [1] 38.9% | [2] 20.1% | [3] 3.8% | [4] -19.1% | [5] 6.35% | [6] 15.6%

CN1N=CSC12C(=O)N(c1ccc(Cl)cc1)C(=O)N2c1ccc(Cl)cc1 (stereo not given)
inactive: [1] 18.1% | [2] 3.6% | [3] 11.2% | [4] 30.4% | [5] 51% | [6] 11.9%

CCCCOC(=O)OCCOCCOC(=O)OCCCC
inactive: [1] -7.75% | [2] 3.1% | [3] 2.6% | [4] -70.8% | [5] -9.2% | [6] 0.35%

O=C(NCCCl)Nc1[nH]c(=O)ncc1I
inactive: [1] -6.55% | [2] -6.7% | [3] 1.1% | [4] -10.3% | [5] -8.75% | [6] -7.95%

CC1=C(c2ccccc2)OS(=O)(=O)CC1N(C)C (stereo not given)
inactive: [1] -2.6% | [2] -16.4% | [3] -1.65% | [4] -6.95% | [5] -7.4% | [6] -2.35%

C=CC(Br)(CBr)CCC(Cl)C(C)C (stereo not given)
active: [1] 86.2% | [2] 90.7% | [3] 90.8% | [4] 91.7% | [5] 90.3% | [6] 90.5%

O=Cc1cc(O)ccc1[N+](=O)[O-]
inactive: [1] 11.4% | [2] -19.2% | [3] -9.55% | [4] 13.3% | [5] -13.4% | [6] 16.1%

OC12c3ccccc3C1(N1CCOCC1)CCCCC21OCCCO1 (stereo not given)
inactive: [1] 12.7% | [2] -11.2% | [3] -17.6% | [4] 10.1% | [5] -23.5% | [6] -5.15%

COc1ccc(-n2c(=O)c(N=Nc3ccc(Cl)cc3)c(O)n(-c3ccc(I)cc3)c2=S)cc1
inactive: [1] 49.8% | [2] 5.45% | [3] 33.4% | [4] -3.7% | [5] 0.8% | [6] 22.4%

CCC(C)C1NC(=S)N(c2ccccc2)C1=O (stereo not given)
inactive: [1] -8.65% | [2] 7.05% | [3] -18.1% | [4] -0.55% | [5] -9% | [6] -30.4%

CSc1c(C(=O)Nc2ccc(C)cc2)c(N)nn1-c1ccccc1
inactive: [1] 20.8% | [2] -12.3% | [3] 20.4% | [4] 12.8% | [5] 4.35% | [6] 2.7%

N#CC1(N)c2ccccc2-c2ccccc21
inactive: [1] 34.8% | [2] 1.95% | [3] 3.4% | [4] 9.65% | [5] 3.65% | [6] 4.8%

CCN(CC)CC1CCCCN1 (stereo not given)
inactive: [1] -10.1% | [2] -15.7% | [3] 1.95% | [4] 29.6% | [5] 1.4% | [6] 2.55%

CCCCCCCCCCCCCCCC(=O)OCC1OC(n2cc(F)c(=O)[nH]c2=O)C(NC(=O)N(CCCl)N=O)C(O)C1O (stereo not given)
inactive: [1] -16.1% | [2] -31.8% | [3] -16.6% | [4] -2.1% | [5] -24.4% | [6] -23.1%

NC(C1SCCS1)C(O)C(O)C(O)CO (stereo not given)
inactive: [1] -5.55% | [2] -27.6% | [3] -1.9% | [4] -3.7% | [5] 3.1% | [6] -3.95%

N#Cc1c2c(c(=S)n(-c3ccc(Cl)cc3)c1N)CCCC2
inactive: [1] -4.4% | [2] -3.35% | [3] -5.8% | [4] 1.75% | [5] 6.85% | [6] -7.2%

O=C1ON(c2ccccc2)C(c2cccc(Cl)c2)N1c1ccccc1 (stereo not given)
inactive: [1] 14.1% | [2] -2.85% | [3] -3.95% | [4] 3.25% | [5] 9.25% | [6] -16.1%

Nc1ccc(S(=O)(=O)Nc2nc3ccccc3nc2Nc2ccc(S(N)(=O)=O)cc2)cc1
inactive: [1] 6.3% | [2] -5.05% | [3] -13.8% | [4] -13.7% | [5] -10.3% | [6] -13.6%

S=C(S)N1CCN(c2ccc(Cl)c(Cl)c2)CC1
inactive: [1] 4% | [2] -1.65% | [3] 20.9% | [4] 2.95% | [5] 8.1% | [6] 57.6%

Nc1cc(F)ccc1CC(=O)O
inactive: [1] 11.4% | [2] 23.1% | [3] 15.3% | [4] -4.8% | [5] 11.7% | [6] 4.6%

COc1cc(O)c(C(C)=O)c(OC)c1
inactive: [1] -8.25% | [2] -12.8% | [3] -10.1% | [4] -31.1% | [5] -0.2% | [6] -2.05%

O=C1c2ccccc2C(=O)N1CC(F)(F)F
inactive: [1] -11.9% | [2] -4.75% | [3] -9.5% | [4] 8.25% | [5] 5.6% | [6] -12.3%
